# According to PMC5540273 (PLoS ONE, 2017):
# Where two headings read alike, the source gives them in different places.
# Assays:
# Conditions in all cases: n = 1
# ACVR2B = tested on: ACVR2B
# ACVRL1 = tested on: ACVRL1
# ADCK3 = tested on: T1, ADCK3
# T1 construct: gene CABC1
# ADCK4 = tested on: ADCK4
# AKT1 = tested on: AKT1
# AKT2 = tested on: AKT2
# AKT3 = tested on: AKT3
# ALK = tested on: ALK
# AMPK-alpha1 = tested on: T2, AMPK-alpha1
# T2 construct: gene PRKAA1
# AMPK-alpha2 = tested on: T3, AMPK-alpha2
# T3 construct: gene PRKAA2
# ANKK1 = tested on: ANKK1
# ARK5 = tested on: T4, ARK5
# T4 construct: gene NUAK1
# ASK1 = tested on: T5, ASK1
# T5 construct: gene MAP3K5
# ASK2 = tested on: T6, ASK2
# T6 construct: gene MAP3K6
# AURKA = tested on: AURKA
# AURKB = tested on: AURKB
# AURKC = tested on: AURKC
# AXL = tested on: AXL
# BIKE = tested on: T7, BIKE
# T7 construct: gene BMP2K
# BLK = tested on: BLK
# [1] = concentration: 1 μM, replicates: in singlicate
# 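Also: KINOMEscan kinase panel screen.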
smiles,measurement,setting,value
Cc1nnc(-c2ccc3occ(-c4ccc(S(C)=O)cc4)c3c2)[nH]1 (stereo not drawn),%Inh,ACVR2B; [1],14%
same,%Inh,ACVRL1; [1],0%
same,%Inh,ADCK3; [1],0%
same,%Inh,ADCK4; [1],0%
same,%Inh,AKT1; [1],5%
same,%Inh,AKT2; [1],4%
same,%Inh,AKT3; [1],0%
same,%Inh,ALK; [1],0%
same,%Inh,AMPK-alpha1; [1],99.1%
same,%Inh,AMPK-alpha2; [1],6%
same,%Inh,ANKK1; [1],28%
same,%Inh,ARK5; [1],6%
same,%Inh,ASK1; [1],0%
same,%Inh,ASK2; [1],3%
same,%Inh,AURKA; [1],25%
same,%Inh,AURKB; [1],49%
same,%Inh,AURKC; [1],0%
same,%Inh,AXL; [1],24%
same,%Inh,BIKE; [1],0%
same,%Inh,BLK; [1],0%
COc1cc2ncn(-c3cc(OCC4CCCO4)c(C(N)=O)s3)c2cc1OC (stereo not drawn) [GSK204607],%Inh,ACVR2B; [1],0%
same,%Inh,ACVRL1; [1],0%
same,%Inh,ADCK3; [1],23%
same,%Inh,ADCK4; [1],12%
same,%Inh,AKT1; [1],0%
same,%Inh,AKT2; [1],0%
same,%Inh,AKT3; [1],0%
same,%Inh,ALK; [1],0%
same,%Inh,AMPK-alpha1; [1],0%
same,%Inh,AMPK-alpha2; [1],2%
same,%Inh,ANKK1; [1],0%
same,%Inh,ARK5; [1],17%
same,%Inh,ASK1; [1],7%
same,%Inh,ASK2; [1],0%
same,%Inh,AURKA; [1],0%
same,%Inh,AURKB; [1],1%
same,%Inh,AURKC; [1],80%
same,%Inh,AXL; [1],0%
same,%Inh,BIKE; [1],72%
same,%Inh,BLK; [1],0%
CC(=O)Nc1nc2cnc(Nc3cc(NC(=O)c4cccc(CCC#N)c4)ccc3C)nc2s1,%Inh,ACVR2B; [1],0%
same,%Inh,ACVRL1; [1],15%
same,%Inh,ADCK3; [1],4%
same,%Inh,ADCK4; [1],0%
same,%Inh,AKT1; [1],17%
same,%Inh,AKT2; [1],33%
same,%Inh,AKT3; [1],0%
same,%Inh,ALK; [1],0%
same,%Inh,AMPK-alpha1; [1],8%
same,%Inh,AMPK-alpha2; [1],7%
same,%Inh,ANKK1; [1],0%
same,%Inh,ARK5; [1],7%
same,%Inh,ASK1; [1],0%
same,%Inh,ASK2; [1],16%
same,%Inh,AURKA; [1],12%
same,%Inh,AURKB; [1],18%
same,%Inh,AURKC; [1],7%
same,%Inh,AXL; [1],0%
same,%Inh,BIKE; [1],10%
same,%Inh,BLK; [1],0%
Cc1ccc(NC(=O)Nc2cccc(C(F)(F)F)c2)cc1 [GSK955403],%Inh,ACVR2B; 1 µM,0%
same,%Inh,ACVRL1; 1 µM,0%
same,%Inh,ADCK3; 1 µM,5%
same,%Inh,ADCK4; 1 µM,0%
same,%Inh,AKT1; 1 µM,12%
same,%Inh,AKT2; 1 µM,3%
same,%Inh,AKT3; 1 µM,0%
same,%Inh,ALK; 1 µM,0%
same,%Inh,AMPK-alpha1; 1 µM,0%
same,%Inh,AMPK-alpha2; 1 µM,0%
same,%Inh,ANKK1; 1 µM,0%
same,%Inh,ARK5; 1 µM,0%
same,%Inh,ASK1; 1 µM,20%
same,%Inh,ASK2; 1 µM,0%
same,%Inh,AURKA; 1 µM,0%
same,%Inh,AURKB; 1 µM,0%
same,%Inh,AURKC; 1 µM,19%
same,%Inh,AXL; 1 µM,0%
same,%Inh,BIKE; 1 µM,4%
same,%Inh,BLK; 1 µM,0%
O=C1NC(=O)C(N2CCc3ccccc32)=C1c1ccccc1Cl [SB-373598],%Inh,ACVR2B; [1],33%
same,%Inh,ACVRL1; [1],13%
same,%Inh,ADCK3; [1],17%
same,%Inh,ADCK4; [1],16%
same,%Inh,AKT1; [1],0%
same,%Inh,AKT2; [1],19%
same,%Inh,AKT3; [1],25%
same,%Inh,ALK; [1],4%
same,%Inh,AMPK-alpha1; [1],17%
same,%Inh,AMPK-alpha2; [1],22%
same,%Inh,ANKK1; [1],18%
same,%Inh,ARK5; [1],10%
same,%Inh,ASK1; [1],7%
same,%Inh,ASK2; [1],13%
same,%Inh,AURKA; [1],0%
same,%Inh,AURKB; [1],10%
same,%Inh,AURKC; [1],3%
same,%Inh,AXL; [1],0%
same,%Inh,BIKE; [1],18%
same,%Inh,BLK; [1],7%
C[C@@H]1CCCCN1c1cc(-c2ccc3c(N)n[nH]c3c2)nc(N)n1 [GSK2258759],%Inh,ACVR2B; [1],0%
same,%Inh,ACVRL1; [1],0%
same,%Inh,ADCK3; [1],14%
same,%Inh,ADCK4; [1],20%
same,%Inh,AKT1; [1],0%
same,%Inh,AKT2; [1],0%
same,%Inh,AKT3; [1],0%
same,%Inh,ALK; [1],0%
same,%Inh,AMPK-alpha1; [1],0%
same,%Inh,AMPK-alpha2; [1],0%
same,%Inh,ANKK1; [1],17%
same,%Inh,ARK5; [1],0%
same,%Inh,ASK1; [1],0%
same,%Inh,ASK2; [1],0%
same,%Inh,AURKA; [1],82%
same,%Inh,AURKB; [1],0%
same,%Inh,AURKC; [1],14%
same,%Inh,AXL; [1],0%
same,%Inh,BIKE; [1],26%
same,%Inh,BLK; [1],0%
CN(C)CCN(C)C(=O)c1cc(-c2ccncc2)c(-c2ccc(Cl)c(O)c2)o1.Cl.Cl [SB-710397],%Inh,ACVR2B; [1],9%
same,%Inh,ACVRL1; [1],0%
same,%Inh,ADCK3; [1],11%
same,%Inh,ADCK4; [1],45%
same,%Inh,AKT1; [1],0%
same,%Inh,AKT2; [1],0%
same,%Inh,AKT3; [1],0%
same,%Inh,ALK; [1],29%
same,%Inh,AMPK-alpha1; [1],0%
same,%Inh,AMPK-alpha2; [1],0%
same,%Inh,ANKK1; [1],0%
same,%Inh,ARK5; [1],0%
same,%Inh,ASK1; [1],18%
same,%Inh,ASK2; [1],0%
same,%Inh,AURKA; [1],0%
same,%Inh,AURKB; [1],9%
same,%Inh,AURKC; [1],0%
same,%Inh,AXL; [1],8%
same,%Inh,BIKE; [1],13%
same,%Inh,BLK; [1],12%
COc1ccccc1CNC(=O)c1cc(C(=O)c2ccccc2C)c[nH]1 [GSK364507],%Inh,ACVR2B; [1],0%
same,%Inh,ACVRL1; [1],0%
same,%Inh,ADCK3; [1],13%
same,%Inh,ADCK4; [1],34%
same,%Inh,AKT1; [1],0%
same,%Inh,AKT2; [1],17%
same,%Inh,AKT3; [1],0%
same,%Inh,ALK; [1],21%
same,%Inh,AMPK-alpha1; [1],0%
same,%Inh,AMPK-alpha2; [1],0%
same,%Inh,ANKK1; [1],0%
same,%Inh,ARK5; [1],10%
same,%Inh,ASK1; [1],0%
same,%Inh,ASK2; [1],2%
same,%Inh,AURKA; [1],100%
same,%Inh,AURKB; [1],22%
same,%Inh,AURKC; [1],11%
same,%Inh,AXL; [1],8%
same,%Inh,BIKE; [1],0%
same,%Inh,BLK; [1],17%
Cc1c(Cn2ccn3c(=O)cc(N4CCOCC4)nc23)cccc1C(F)(F)F [GSK2289044],%Inh,ACVR2B; [1],0%
same,%Inh,ACVRL1; [1],0%
same,%Inh,ADCK3; [1],32%
same,%Inh,ADCK4; [1],0%
same,%Inh,AKT1; [1],0%
same,%Inh,AKT2; [1],19%
same,%Inh,AKT3; [1],86%
same,%Inh,ALK; [1],5%
same,%Inh,AMPK-alpha1; [1],23%
same,%Inh,AMPK-alpha2; [1],17%
same,%Inh,ANKK1; [1],6%
same,%Inh,ARK5; [1],9%
same,%Inh,ASK1; [1],4%
same,%Inh,ASK2; [1],7%
same,%Inh,AURKA; [1],7%
same,%Inh,AURKB; [1],0%
same,%Inh,AURKC; [1],3%
same,%Inh,AXL; [1],7%
same,%Inh,BIKE; [1],0%
same,%Inh,BLK; [1],0%
